CYP2C19 act: cytochrome P450 2C19 (human) activation | P33261 | activation factor at 5 µM | 96,000 tested, under 10 active | recombinant CYP2C19, luciferin-H EGE luminescence; stronger effect = higher value; 0 = fully inhibited enzyme, 1 = untreated enzyme;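 active means activation factor of at least 2 at 5 µM in the primary screen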;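 further: 0 = wells with 2.5 mM tranylcypromine and 1 = vehicle-only wells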
Target sequence (P33261 whole entry, looked up): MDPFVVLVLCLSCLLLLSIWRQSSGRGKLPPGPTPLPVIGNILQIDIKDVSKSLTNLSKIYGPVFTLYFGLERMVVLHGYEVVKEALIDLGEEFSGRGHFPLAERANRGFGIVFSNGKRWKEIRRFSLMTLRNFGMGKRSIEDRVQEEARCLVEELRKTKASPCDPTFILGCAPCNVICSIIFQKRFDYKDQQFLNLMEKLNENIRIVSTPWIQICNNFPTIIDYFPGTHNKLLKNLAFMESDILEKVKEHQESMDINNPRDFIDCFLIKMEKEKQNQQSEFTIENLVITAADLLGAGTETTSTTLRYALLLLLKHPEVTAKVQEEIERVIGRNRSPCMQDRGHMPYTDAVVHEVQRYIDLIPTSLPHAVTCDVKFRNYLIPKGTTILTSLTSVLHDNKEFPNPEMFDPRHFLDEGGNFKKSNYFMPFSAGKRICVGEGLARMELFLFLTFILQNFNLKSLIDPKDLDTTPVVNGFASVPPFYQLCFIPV
CYP2C9 activ: activators of human CYP2C9; P11712; recombinant CYP2C9, luciferin-H conversion, luminescence; stronger effect = higher value; factor 1 = untreated enzyme, 0 = blocked; activation factor at 5 µM; actives 1.4% (n = 96,000); AID 1024;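 active means activation factor of 2 or more for CYP2C9 at a 5 µM dose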;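 further: 0 = sulfaphenazole-blocked wells and 1 = vehicle-only wells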
Mac1 fbg enh: enhancers of human CD11b/CD18 binding to fibrinogen | P05107+P11215 | actives 0.07% (n = 93,000) | activation, % at 10 µM | K562 CD11b/CD18 adhesion to fibrinogen, ATPlite luminescence | AID 1499;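 active means 10 µM primary screen giving 50% or more activity, confirmed by 40% or more on retest at that dose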
CYP2C9 inh: human CYP2C9 inhibition; P11712; CYP2C9 Supersomes, luciferin-H conversion, luminescence; inhibition, % at 5 µM; actives 20% (n = 96,000); AID 777;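 active means blocking of liver enzyme CYP2C9 beyond about 50% at 5 µM, limit read from the data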
CD11b adhes inh: blocks human CD11b/CD18 adhesion to fibrinogen. P05107+P11215. K562 CD11b/CD18 adhesion to fibrinogen, ATPlite luminescence; Mn2+ added to activate the integrin. inhibition, % at 10 µM. actives 0.54% (n = 93,000). AID 1497;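 active means primary inhibition of 50% or more at 10 µM, then 40% or more on retest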
CYP2C19 inhib: inhibitors of human CYP2C19; CYP2C19 Supersomes, luciferin-H EGE luminescence, 30 min; P33261; AID 778; inhibition, % at 5 µM; actives 21% (n = 96,000);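 active means CYP2C19 inhibition above a set limit at 5 µM in the primary screen, cut at about 50% in these data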;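 further: plate controls were negative control wells for no effect and 2.5 mM tranylcypromine positive control for full effect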
The depositor's hits bear a star; x = no result given. This is a sample that favours compounds with a hit; in the whole collection about 28% have one here.

SMILES	CYP2C19 act	CYP2C9 activ	Mac1 fbg enh	CYP2C9 inh	CD11b adhes inh	CYP2C19 inhib
Cc1cc(C(F)(F)F)nn1CC(=O)NNC(=S)NCC(C)C	0.7	1	-1	0	-1	32
COc1ccc(C2N(C(=O)N3CCOCC3)CCN2S(=O)(=O)c2ccc(C)cc2)cc1 (stereo not drawn)	0.8	0.6	1	41	0	18
CCOc1cc2c(C#N)c(N3CCCCC3)nc(N)c2c(N)n1	0.4	0.1	-6	90*	1	62*
CCOC(=O)C1=C(C)NC(SCC(=O)OC)=C(C#N)C1c1ccc(C(=O)OC)cc1 (stereo not drawn)	0	0	9	96*	13	97*
c1ccc2c(c1)[nH]c1c(N3CCCC3)ncnc12	1	1.1	-4	-6	22	3
COc1cc(C2Nc3cccc4cccc(c34)N2)ccc1OC(C)=O	0.5	0.9	58	12	0	47
CC(C)(C)NC(=O)C(c1ccccc1)N(Cc1ccco1)C(=O)c1csnn1 (stereo not drawn)	0.9	0.9	0	9	-12	13
Cn1c(NCC(O)c2ccccc2)nc2c1c(=O)n(Cc1ccc(Cl)cc1)c(=O)n2C (stereo not drawn)	0.8	0.5	x	53*	x	24
N#CC(C(=O)NCCc1ccccc1)c1nc2ccccc2nc1N1CCOCC1 (stereo not drawn)	1.1	1.2	4	-17	-11	-11
CCOc1cccc(C2c3c(oc4cc(C)c(C)cc4c3=O)C(=O)N2CCCN(C)C)c1 (stereo not drawn)	1.1	0.5	1	50	3	-5
CS(=O)(=O)N(CC(=O)NCC1CCCO1)Cc1ccc(Cl)cc1 (stereo not drawn)	0.2	1	2	4	5	78*
CC(=O)c1oc2ccccc2c1N	0.9	0.9	3	6	-11	12
CCn1c2ccccc2c2nnc(SCc3cc(=O)n4ccsc4n3)nc21	0.1	0.3	-1	65*	-21	87*
CCc1[nH]nc2c1C(c1cccnc1)C(C#N)=C(N)O2 (stereo not drawn)	1.1	1.1	0	-6	-4	-6
O=C1c2ccccc2C(=O)N1CCc1csc(-c2cccc(Cl)c2)n1	0	1	2	2	-42	99*
CCOC(=O)C1CCCN(C(=O)Cn2nc(Cc3cccnc3)c3ccccc3c2=O)C1 (stereo not drawn)	1	0.9	-8	8	15	4
COC(=O)c1c(-c2cccs2)csc1NC(=O)c1cccnc1	0	0	-5	100*	-20	100*
CCOc1ccc(-n2cc(C(=O)N3CCC(C)CC3)c3cc(OC)c(OC)cc3c2=O)cc1	0.8	0.8	-1	20	6	16
Cn1c(SCC(=O)NCc2ccco2)nc2ccccc2c1=O	1	0.8	-3	17	2	4
COC(=O)c1ccc(NC(=O)CSc2nnc(C(C)NC(=O)c3ccccc3Cl)n2C)cc1 (stereo not drawn)	1.1	0.9	x	8	x	-8
Cc1cc(C)c(NS(=O)(=O)c2ccc(Cl)c(C(=O)O)c2)c(C)c1	1	0.4	-1	61*	-25	1
COc1ccccc1-c1nn2c(-c3ccccc3Cl)nnc2s1	1	1	2	-2	-4	3
OC(CN1CCN(c2ccccc2)CC1)c1c[nH]c2ccccc12 (stereo not drawn)	0.4	1	-6	5	0	57*
COCCNC(=S)NC12CC3CC(CC(C3)C1)C2	0.6	1.1	2	-8	-1	40
CCn1c(CNc2ccc(F)cc2)nnc1SCC(=O)Nc1ccc(OC)cc1OC	0.5	0.9	-5	11	5	50*
SMILES	CYP2C19 act	CYP2C9 activ	Mac1 fbg enh	CYP2C9 inh	CD11b adhes inh	CYP2C19 inhib
Cc1nnc(NC(=O)CSc2nc(C(C)C)nc3ccccc23)s1	0.9	0.3	0	66*	-5	8
O=C(Cn1c(NCCCO)nc2ccccc21)c1ccc(Br)cc1	0.3	0.4	-4	58*	-10	74*
Cc1cccc(NC(=S)NNC(=O)c2csc3c2CCC(C)C3)c1 (stereo not drawn)	0.8	0.6	-3	43	6	25
CN(CC(=O)N1CCN(C2CCCCC2)CC1)S(=O)(=O)c1cccc2nsnc12	1.1	0.9	-4	12	-28	-10
O=C(NCCOCC(F)(F)C(F)F)c1cc(F)c(F)cc1Cl	0.6	0.9	8	15	-18	38
O=S(=O)(Nc1ccc2c(c1)oc1ccccc12)N1CCCC1	0.5	0.1	9	89*	-1	47
CC(C(=O)N1CCC(C(N)=O)CC1)N(c1ccc(Oc2ccccc2)cc1)S(C)(=O)=O (stereo not drawn)	1	0.8	2	21	-3	-5
O=[N+]([O-])c1ccc2c(c1)C(N1CCOCC1)/C(=C/COc1ccc3ccccc3c1Br)O2 (stereo not drawn)	0.5	0.5	5	48	0	52*
CCOC(=O)c1cnc2c(C)c(C)ccc2c1Nc1ccc(S(=O)(=O)Nc2ncccn2)cc1	x	x	3	x	0	x
O=C(Nc1nc(-c2ccc(S(=O)(=O)N3CCCCCC3)cc2)cs1)c1cccs1	0.9	0.5	69	53*	-18	10
Cc1cccc(C)c1NC(=O)C/C(N)=N/O	0.9	0.9	0	11	-2	13
O=c1c2cnn(-c3ccccc3)c2ncn1Cc1cccnc1	0.6	0.8	x	20	x	40
CC(=O)OC1c2ccccc2C(=O)N1Cc1ccccc1Cl (stereo not drawn)	0	1.2	5	-18	8	99*
O=C(Nc1cccnc1)C1CCCN(S(=O)(=O)c2ccccc2)C1 (stereo not drawn)	0.4	0.6	2	42	-1	64*
O=C(CN1CCCCC1)Nc1ccccc1	0.7	0.9	-3	5	-39	34
O=C(O)CCC(=O)N1CCc2cc(S(=O)(=O)N3CC=C(c4ccccc4)CC3)ccc21	1	0.9	-4	12	10	-2
N#CCCN1CCN(S(=O)(=O)c2ccc(S(=O)(=O)N3CCOCC3)cc2)CC1	1.1	1	-1	-1	12	-14
CC1CCN(C(=O)CSc2nnc(CSc3ncccn3)n2C)CC1	1.1	0.9	-2	6	2	-10
CCCCCCSC1=C(C#N)C(c2ccc(O)cc2)CC(=O)N1 (stereo not drawn)	0.4	0.3	-1	74*	-6	63*
NCc1ccc(-c2nc3ccccc3o2)cc1	0	0.3	0	70*	-18	98*
O=S(=O)(c1ccc2c(c1)OCCO2)N1CCN(Cc2ccccc2)CC1	0.2	1.4	-2	-40	-1	82*
COc1ccc(CCN2C(=O)c3[nH]nc(-c4ccccc4O)c3C2c2cccc(O)c2)cc1OC (stereo not drawn)	0.1	0	5	98*	-5	93*
Cc1cc(C)nc(SCc2ccc(C(=O)N/N=C3\CC(C)CC(C)(C)C3)cc2)n1 (stereo not drawn)	x	x	4	x	11	x
CCOC(=O)CSc1nc2ccccc2c(=O)n1CCC(=O)NCCc1ccc(OC)c(OC)c1	0.4	0.3	-1	65*	-1	60*
